# Compounds without any hit were thinned out: in the full panel of roughly 83,000, 20% have a hit.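 Values shown are percent growth following 48 h exposure of cells in 96-well plates to a single concentration of compound; below 10 was considered active.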 Values without a mark were called inactive. Activity calls are given as the source filed them.
# How the values were obtained:
# Assay in all cases: NCI-60 one-dose screen, 48 h (100 = growth as untreated, 0 = no growth, -100 = all killed)
# Details in all cases: 10 µM unless noted
# DU-145 prostate = tested on: DU-145 prostate
# K-562 leukemia = tested on: K-562 leukemia
# MALME-3M melanoma = tested on: MALME-3M melanoma
# MDA-MB-231 breast = tested on: MDA-MB-231 breast
# SF-268 CNS = tested on: SF-268 CNS
# SF-295 CNS = tested on: SF-295 CNS
# SF-539 CNS = tested on: SF-539 CNS
# UACC-257 melanoma = tested on: UACC-257 melanoma
# M14 melanoma = tested on: M14 melanoma
# HCT-15 colon = tested on: HCT-15 colon
# HT29 colon = tested on: HT29 colon
# SNB-75 CNS = tested on: SNB-75 CNS
# SNB-19 CNS = tested on: SNB-19 CNS
# U251 CNS = tested on: U251 CNS
# PC-3 prostate = tested on: PC-3 prostate
# SK-MEL-5 melanoma = tested on: SK-MEL-5 melanoma
# UACC-62 melanoma = tested on: UACC-62 melanoma
# LOX IMVI melanoma = tested on: LOX IMVI melanoma
# SK-MEL-28 melanoma = tested on: SK-MEL-28 melanoma
Compound,growth (DU-145 prostate),growth (K-562 leukemia),growth (MALME-3M melanoma),growth (MDA-MB-231 breast),growth (SF-268 CNS),growth (SF-295 CNS),growth (SF-539 CNS),growth (UACC-257 melanoma),growth (M14 melanoma),growth (HCT-15 colon),growth (HT29 colon),growth (SNB-75 CNS),growth (SNB-19 CNS),growth (U251 CNS),growth (PC-3 prostate),growth (SK-MEL-5 melanoma),growth (UACC-62 melanoma),growth (LOX IMVI melanoma),growth (SK-MEL-28 melanoma)
Fc1ccccc1CSc1ncnc2nc[nH]c12,120%,99.6%,129%,106%,109%,107%,89.6%,61.3%,108%,114%,107%,105%,94.3%,106%,105%,105%,94.2%,96.4%,112%
COc1ccc(C(O)c2cc3c(N)c(C(=O)Nc4cccc(Br)c4C)sc3nc2C)cc1 (centres undefined),9.81% (active),5.92% (active),47.3%,5.97% (active),30.1%,18.5%,-3.14% (active),47.8%,18.9%,18.6%,-16% (active),-1.38% (active),44%,20.9%,26.9%,-7.36% (active),27.2%,32.7%,64.7%
COc1cc(Nc2cc(O)c3c(=O)cc(-c4ccccc4)oc3c2)cc(OC)c1,20%,13.1%,73.6%,15.9%,48.2%,33.5%,-35.2% (active),77.9%,28.4%,25%,3.58% (active),-9.05% (active),43.1%,22.8%,27.8%,28.6%,42.5%,41.7%,68.5%
CC[C@@]12C=CCN3CC[C@]4(c5cc(NC(=O)COc6cc(OCC(=O)Nc7cc8c(cc7OC)N(C)[C@H]7[C@@](O)(C(=O)OC)[C@H](OC(C)=O)[C@]9(CC)C=CCN%10CC[C@]87[C@@H]%109)cc7oc(-c8ccccc8)cc(=O)c67)c(OC)cc5N(C)[C@@H]4[C@](O)(C(=O)OC)[C@H]1OC(C)=O)[C@H]32,30.3%,45.6%,111%,4.69% (active),-1.19% (active),71.3%,89.3%,103%,50.4%,34.7%,1.38% (active),82.5%,58.5%,-3.12% (active),23%,103%,93.8%,7.97% (active),112%
ClCC1(Cn2cnc3c(Cl)nc(Cl)nc32)COC1,67.8%,64.7%,102%,80.4%,78%,88.8%,103%,75.8%,62.6%,45.9%,76.8%,85.4%,88.8%,89.2%,66.3%,98.4%,91.6%,45.2%,89.9%
C[C@]12C[C@H]1CC[C@]1(C)[C@@H]2CC[C@@]23C[C@H](CC[C@H]21)[C@@](O)(CO)C3,104%,66.7%,98.7%,93.1%,103%,113%,93%,100%,-47.9% (active),88.6%,100%,105%,95.4%,103%,88.9%,97.7%,76.2%,93.6%,105%
CC1CCN(C(=O)OCc2nc3nc(Cl)nc(N4CCOCC4)c3[nH]2)CC1,-76.7% (active),-16.7% (active),-78.9% (active),-60.1% (active),-81.6% (active),88.3%,-47.1% (active),-89.7% (active),-50.9% (active),-12.2% (active),-66.8% (active),14.8%,60.3%,-89.2% (active),-59.2% (active),-27.3% (active),-94.1% (active),-86.4% (active),-86.4% (active)
O=C(N/N=C/c1ccncc1)c1ccccc1Nc1cccc(C(F)(F)F)c1,69.2%,77.7%,92.8%,79.8%,69.5%,94.5%,112%,62.9%,87.4%,74.2%,99.3%,75.8%,72.2%,86.9%,75.8%,76%,81%,70.5%,94.9%
CCN1C(=O)N(CC)C2C1NN=c1s/c(=C3\C(=O)Nc4ccccc43)c(=O)n12 (centres undefined),14.9%,2.13% (active),19%,25%,67.1%,8.72% (active),-34.1% (active),80.4%,20.1%,26.8%,5.74% (active),-13.6% (active),36.5%,31.4%,22.6%,19.5%,30.9%,42.2%,53%
COc1ccc(-c2cnnc3c(-c4cccc(C(F)(F)F)c4)cnn23)cc1,57.8%,86.3%,24.1%,72.9%,30.1%,-5.8% (active),15.9%,44%,78.7%,68.3%,63.6%,-26.9% (active),50.4%,17.5%,63.2%,5.82% (active),62.6%,75.4%,56.1%
Nc1nc(N)nc(NCc2ccccc2)n1,112%,89.3%,108%,108%,100%,100%,100%,110%,107%,97.6%,101%,96.5%,107%,105%,105%,103%,101%,101%,106%
CC(=O)c1c[nH]c2ccc(-c3ccnc(Nc4ccc(NC(=O)c5cccc(F)c5)c(CN5CCOCC5)c4)n3)cc12,2.59% (active),4.68% (active),-21.7% (active),-37.5% (active),-16.8% (active),-17.2% (active),-56% (active),4.48% (active),-19.4% (active),0.545% (active),7.18% (active),-56.1% (active),0.141% (active),8.5% (active),-0.531% (active),-74% (active),-41.2% (active),-3.87% (active),1.85% (active)
Cc1ccc(C2CC(c3cccc(Nc4ccncc4)c3)=NN2c2cc(Cl)cc(Cl)c2)cc1 (centres undefined),30.8%,1.45% (active),1.81% (active),40.9%,82.8%,-6.71% (active),78.1%,76.2%,2.02% (active),-65.6% (active),-7.29% (active),70.2%,84.9%,-48.8% (active),33.8%,68.8%,99.4%,-87.3% (active),-72.7% (active)
COc1ccc(-c2nc(N/N=C/c3ccco3)nc(N3CCOCC3)c2C#N)cc1,93.2%,87.6%,59.5%,86.1%,80.1%,90.1%,74.2%,94.8%,85.3%,88.3%,91%,15.6%,88.9%,91.8%,59.5%,80.4%,75.6%,88.3%,80.8%
CCNC(=O)c1[nH]cc(-c2ccc(OC)cc2)c1-c1cc(OC)cc(OC)c1,108%,45.1%,93%,82.1%,96.7%,96.7%,99.2%,103%,95.8%,68.6%,94.6%,67%,84%,98%,84.2%,61.1%,48.2%,83.4%,87.9%
COc1cccc2c1C(=O)c1c(O)c3c(c(O)c1C2=O)C[C@@](O)(C(=O)CO)C[C@@H]3O[C@H]1C[C@H](N)[C@@H](O)[C@H](C)O1,-26.8% (active),1.44% (active),-50.7% (active),1.94% (active),-15.4% (active),-16.1% (active),-23.9% (active),-49.3% (active),-47.4% (active),40.5%,-14.8% (active),-66.2% (active),10%,3.07% (active),-0.191% (active),-83.1% (active),-64.4% (active),0.955% (active),-34.7% (active)

# From PubChem BioAssay (NCI)
